Drawing on PubChem BioAssay (NCATS), this text covers activity change, negative = cytotoxic and Potency for 40 compounds.

Each structure is given as a SMILES string. Results filed as inconclusive are left out. A call without a number means that no potency is given here. Unmarked numbers belong to inactive results. The source made the active and inactive calls. Calls come from the whole dose curve; as a rule, active = well fitted cell-killing curve with a large enough effect; inconclusive = small, poorly fitted or top-dose-only effect; inactive = flat fitted curve, though single readings scatter.

This assay is described as follows: qHTS of pediatric cancer cell lines to identify multiple opportunities for drug repurposing: Primary screen for U-2 OS cells (AID 1347096). Note: nearly all actives have a fitted effect of over 50% in size. As to conditions: U-2 OS viability, CellTiter-Glo luminescence, 48 h; series mostly up to 46 µM. An excerpt:
Drug repurposing or repositioning has been offered as a strategy for drug development in oncology programs. This approach has special potential for childhood cancers and other rare or orphan diseases, where the expected return on new drug development has been a disincentive to pharmaceuticals.
In this project we exploit the poly-pharmacology of drugs to discover new indications via phenotypic screening of a panel of 19 well-characterized cell lines derived from solid tumors seen in children and adolescents. The goal is to identify approved drugs with previously unrecognized anticancer properties that has the potential to reveal new mechanisms and biological processes involved in carcinogenesis or drug resistance. We employed a titration-based paradigm (quantitative high-throughput screening or qHTS), where all compounds were tested at multiple concentrations for their effect on cell viability. Concentration-response curves (CRCs) were derived directly from the primary screen, and both potency and efficacy values were used to identify compounds with robust bioactivity profiles. We screened the NIH Chemical Genomics Center (NCGC) Pharmaceutical Collection (NPC) and Mechanism Interrogation Plate (MIPE) small molecule collections of approved and investigational compounds against these cell lines; and measured metabolically active cells after 48 hours of compound treatment as a proxy for cell viability.
Assay Submitter: Nathalia J. Martinez, National Center for Advancing Translational Sciences, National Institutes of Health, Rockville, MD, USA; email: natalia.martinez@nih.gov
[1] Shen, M et al. Quantitative high-throughput phenotypic screening of pediatric cancer cell lines identifies multiple opportunities for drug repurposing. Oncotarget 2017 Dec 19;9(4):4758-4772. PMID 29435139.
The cells were obtained from University of North Carolina (UNC), Pediatric Preclinical Testing Program (PPT), and Coriell Institute (CI).
qHTS cell viability assay:
Cells were assayed in growth media at a density of 500-1,000 cells/well. Five microliters of cells were dispensed into 1,536-well, white, solid-bottom, TC-treated plates (Greiner Bio One) using a multidrop dispenser and incubated at 37 degrees C, 5% CO2, under a humidified atmosphere for 5 hours. Twenty-three nanoliters of compounds and controls (neutral control DMSO or positive control bortezomib at final concentration of 2.3 µM) were subsequently transferred by Kalypsys pintool. For primary screens, the MIPE collection was tested at 11-point dilutions (final concentrations range from 0.78 nM to 46 µM) and the NPC collection at 8-point dilutions (final concentrations range from 0.59 nM to 46 µM). Compounds tested in follow-up screens were assayed at 11-point dilutions. Cells were incubated for 48 hours, followed by addition of 3 µL of CellTiter-Glo (Promega). After a 15 min incubation at room temperature, samples were analyzed for luminescence intensity using a ViewLux High-throughput CCD imager equipped with clear filters.
As for `N=C(N)N1CCc2ccccc2C1`, the activity change, negative = cytotoxic was -4.95% [at 4.84 µM].

In the case of `CC(C)(C)NC[C@H](O)COc1cccc2c1CCCC2=O`, the Potency result was “inactive”.

With `CC(=O)OC[C@H]1O[C@@H](n2ncc(=O)[nH]c2=O)[C@H](OC(C)=O)[C@@H]1OC(C)=O`, the Potency result was “inactive”.

For `CCOc1ccccc1OCCN[C@H](C)Cc1ccc(OC)c(S(N)(=O)=O)c1`, the Potency entry was “inactive”.

For `COc1ccc(S(=O)(=O)N2c3ccc(Cl)cc3[C@@](O)(c3ccccc3Cl)[C@H]2C(=O)N2CCC[C@@H]2C(N)=O)cc1OC`, the Potency entry was “inactive”.

For the compound `CN1CCN(c2cc3c(cc2F)c(=O)c(C(=O)O)cn3-c2ccc(F)cc2)CC1`, the Potency result was “inactive”.

Consider `C=C[C@@]1(C)CC(=O)[C@]2(O)[C@@]3(C)[C@@H](O)CCC(C)(C)[C@@H]3[C@H](O)[C@H](OC(C)=O)[C@@]2(C)O1`, for which the Potency result is “inactive”.

For `OC[C@H]1O[C@@H](Oc2ccc(O)cc2)[C@H](O)[C@@H](O)[C@@H]1O`, the Potency entry is “inactive”.

In the case of `CC(C)[N+](C)(C)CC(O)COc1cccc2ccccc12` (stereo not given), the Potency entry is “inactive”.

Take `CC(CNC1CCCCC1)OC(=O)c1ccccc1` (stereo not given): the Potency entry is “inactive”.

Consider `CCN(CC)CCOC(=O)C1(c2ccccc2)CCCC1`, for which the Potency result is “inactive”.

Consider `O=C1OC2(c3ccccc31)c1cc(Br)c(O)c(Br)c1Oc1c2cc(Br)c(O)c1Br`, for which the Potency result was “inactive”.

Consider `CN(CCCN1c2ccccc2CCc2ccccc21)CC(=O)c1ccc(Cl)cc1`, for which the Potency result is “inactive”.

Consider `C/C=C/C=N/NC(=O)c1ccncc1`, for which the Potency entry was “inactive”.

For the compound `Oc1ccccc1C=NCc1ccccc1`, the Potency result is “inactive”.

`NC(=O)n1c(O)c(C(=O)c2cccs2)c2cc(Cl)ccc21`: the Potency entry was “inactive”.

With `C#C[C@]1(OC(C)=O)CC[C@H]2[C@@H]3CCC4=C/C(=N/O)CC[C@@H]4[C@H]3CC[C@@]21CC`, the Potency entry is “inactive”.

For the compound `CCO[C@@H]1O[C@H](C(COCc2ccccc2)OCc2ccccc2)[C@H](OCc2ccccc2)[C@H]1O` (stereo not given in full), the Potency entry is “inactive”.

With `CN1CCN(C2=Nc3ccccc3Sc3ccc(Cl)cc32)CC1`, the Potency entry is “inactive”.

`CC1CCc2c(N3CCC(O)CC3)c(F)cc3c(=O)c(C(=O)O)cn1c23` (stereo not given): the Potency result is “inactive”.

Take `C#C[C@]1(O)CC[C@H]2[C@@H]3CCC4=Cc5oncc5C[C@]4(C)[C@H]3CC[C@@]21C`: the Potency entry was “inactive”.

For the compound `NCCNC(=O)c1ccc(Cl)cn1`, the Potency result is “inactive”.

As for `O=S(c1cc(Cl)cc(Cl)c1O)c1cc(Cl)cc(Cl)c1O`, the Potency entry was “inactive”.

Regarding `Cc1ccc(O)c([C@H](CCN(C(C)C)C(C)C)c2ccccc2)c1`, the Potency result is “inactive”.

`CCC1NC(=O)c2cc(S(N)(=O)=O)c(Cl)cc2N1` (stereo not given): the Potency result was “inactive”.

`O=C(NC1CCN(CCc2c[nH]c3ccccc23)CC1)c1ccccc1`: the Potency result was “inactive”.

As to `CCc1cc(Cl)c(OC)c(C(=O)NC[C@@H]2CCCN2CC)c1O`, the Potency entry is “inactive”.

Turning to `FC(F)(F)C(F)(F)C(F)(F)C(F)(F)C(F)(F)C(F)(F)C(F)(F)C(F)(F)Br`, the Potency entry was “inactive”.

Regarding `COc1cc([C@H]2Oc3cc([C@H]4Oc5cc(O)cc(O)c5C(=O)[C@@H]4O)ccc3O[C@@H]2CO)ccc1O`, the Potency entry was “inactive”.

`C=C[C@H]1CN2CC[C@H]1C[C@@H]2[C@@H](O)c1ccnc2ccc(OC)cc12`: the Potency result was “inactive”.

As to `C[N+]1(CC2COC(c3ccccc3)(C3CCCCC3)O2)CCCCC1` (stereo not given), the Potency entry was “inactive”.

Turning to `CCN(CC)CCOc1ccccc1C(=O)CCc1ccccc1`, the Potency result is “inactive”.

Regarding `CC(=O)O[C@H]1C[C@@H]2CC[C@@H]3[C@H](CC[C@@]4(C)[C@H]3C[C@H]([N+]3(C)CCCCC3)[C@@H]4OC(C)=O)[C@@]2(C)C[C@@H]1N1CCCCC1`, the Potency result is “inactive”.

Consider `Cc1cccc(C)c1NC(=O)CN1CCCC1`, for which the Potency entry is “inactive”.

As for `CC(O)Cn1cnc2c1c(=O)n(C)c(=O)n2C` (stereo not given), the Potency result was “inactive”.

Take `CCCCCCCC/C=C\CCCCCCCCN`: the Potency entry was “inactive”.

With `CCCN(CCC)S(=O)(=O)c1ccc(C(=O)O)cc1`, the Potency entry is “inactive”.

Take `CC1(C)OC[C@@H]2O[C@@]3(C(=O)O)OC(C)(C)O[C@H]3[C@@H]2O1`: the Potency entry was “inactive”.

For `CCC(CC)(CC(=O)Nc1cccc(/C=C/c2nc(C3CCC3)cs2)c1)C(=O)O`, the Potency result is “inactive”.

Take `Cc1cc(C)cc(OCC2CNC(=O)O2)c1` (stereo not given): the Potency result was “inactive”.
